Gal4-VP16 FLuc = inhibits Gal4-VP16 luciferase reporter, ROR gamma counter-screen | Drosophila S2 Gal4-VP16 UAS-luciferase, luminescence, 20 h | Potency, µM (doses to about 53.6 µM), for the others: at the top dose activity, negative = inhibition, usual class: inhibitors | hit rate 3.5% among 310,000;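 note: Gal4-VP16 expression switched on by copper sulfate through the metallothionein promoter; potency is the fitted concentration of half-maximal effect; nearly all actives have a fitted effect of over 50% in size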
TrxR1 inh = blocks rat thioredoxin reductase 1. hit rate 1% among 390,000. recombinant rTrxR1, NADPH fluorescence consumption, selenite substrate. Potency, µM (series often up to 114 µM), for the others: at the top dose activity change, negative = inhibition, most hits filed as inhibitors. O89049. AID 588453; note: potency is the fitted concentration of half-maximal effect; nearly all actives have a fitted effect of over 65% in size
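Rat TrxR1 (90 nM in the dispensed reagent) was pre-reduced with 400 uM NADPH for 5 min at room temperature, then incubated with compound for 15 min. After 400 uM selenite was added, NADPH fluorescence (Ex 340/Em 450 nm) was followed for 8 min.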
RORgamma inh = blocks mouse ROR gamma transcriptional activity | hit rate 5.4% among 310,000 | Drosophila S2 Gal4-RORgamma UAS-luciferase reporter, 20 h | Potency, µM (series often up to 53.6 µM), for the others: at the highest dose activity change, negative = inhibition, hits mostly inhibitors; note: potency is the fitted concentration of half-maximal effect; nearly all actives have a fitted effect of over 60% in size
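Stable Schneider cell line, Gal4 DNA-binding domain fused to ROR gamma, UAS-luciferase. Cmpd 1 hr RT → CuSO4 700 uM final → 20 hr RT → luciferase reagent 10 min → luminescence.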
GALK inhibitor = blocks human galactokinase activity | P51570 | hit rate 0.007% among 270,000 | Potency, µM (titrated, usually from 57.5 µM), for inactives: at the highest dose activity change, negative = inhibition, hits mostly inhibitors | Purified GALK, Kinase-Glo residual ATP luminescence; note: potency is the fitted concentration of half-maximal effect
Target sequence (P51570 whole entry, looked up): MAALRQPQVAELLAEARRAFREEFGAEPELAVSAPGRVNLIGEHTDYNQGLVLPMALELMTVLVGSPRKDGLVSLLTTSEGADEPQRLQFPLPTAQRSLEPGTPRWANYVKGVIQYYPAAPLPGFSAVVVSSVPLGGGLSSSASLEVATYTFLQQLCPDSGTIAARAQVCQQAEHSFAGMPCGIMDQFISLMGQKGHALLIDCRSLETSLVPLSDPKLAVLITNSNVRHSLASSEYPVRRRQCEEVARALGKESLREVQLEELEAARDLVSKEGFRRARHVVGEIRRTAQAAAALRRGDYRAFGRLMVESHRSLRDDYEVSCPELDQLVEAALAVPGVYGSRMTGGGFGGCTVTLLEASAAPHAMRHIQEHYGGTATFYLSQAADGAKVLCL
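GALK at 5 nM final was combined with compound, 35 uM ATP and 100 uM galactose in HEPES pH8.0 with MgCl2 and DTT. The reaction ran one hour at room temperature before luminescent ATP detection.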
Coupling enz = coupling enzyme interference in Giardia aldolase counter-screen; activity change, negative = inhibition, % at 58.2 µM, hits read low; coupling enzyme system counterscreen, AmpLite Red fluorescence; hit rate 0.67% among 290,000; in the data active = activity change below about -30%
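First, compound is pin-transferred into glyceraldehyde-3-phosphate coupling-enzyme reagent at 57.5 uM final and held 10 min at RT. Next, substrate, coupling system and AmpLite Red are added. After 20 min RT, fluorescence (525/598 nm) is read.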
TrxR1 substrate = rat thioredoxin reductase 1 substrate activity; purified TrxR1 substrate turnover, NADPH consumption readout; Potency, µM (highest dose often 114 µM), inactives show at the top dose activity change, negative = substrate turnover; hit rate 0.01% among 390,000; AID 588456; note: potency is the fitted concentration of half-maximal effect; nearly all actives have a fitted effect of over 50% in size
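Rat TrxR1, dispensed at 90 nM, was prereduced with 400 uM NADPH (final) for 5 min at ~22 deg C, then incubated with compound 15 min before 400 uM selenite. A first-read NADPH fluorescence drop versus no-compound background flagged substrates.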
Numbers without * were called inactive; ? = inconclusive; . = not tested or not shown; ! = not confirmed by another sample; [ ] = another dose, or the depositor's remark. Compounds with a hit are over-represented: about 5.9% of the library has one in this group of screens. Unless noted, calls come from the whole dose curve; as a rule, active = well fitted curve in the direction sought with a large enough effect; inconclusive = small, poorly fitted or top-dose-only effect, or another doubt; inactive = no such curve, though single readings can be large; an effect the other way counts as inactive or inconclusive. % is set by controls: 0 for no effect and ±100 for the full control effect.

SMILES	Gal4-VP16 FLuc	TrxR1 inh	RORgamma inh	GALK inhibitor	Coupling enz	TrxR1 substrate
COc1ccc(S(=O)(=O)NCCSCc2ccco2)cc1	-5%	?	12%	-3%	2	-10%
O=C(Nc1ccc(Cl)cc1)c1cc2c(cc1O)[nH]c1ccccc12	18µM*	13%[57.1 µM]	-35%	1%	2	7%[57.1 µM]
COC(=O)C1=C(O)/C(=C\c2cc(C)n(-c3ccc(F)cc3)c2C)N=C1C	-2%	18µM*	-1%	-1%	-30	-9%[57.1 µM]
CCN(CC(=O)NC(C)(C)C)C(=O)COc1c(Cl)cc(Cl)c2ccc(C)nc12	3.2µM*	24%	1.3µM*	-5%	-8	25%
O=C(COC(=O)c1cc(Cl)ccc1[N+](=O)[O-])NC1CC1	.	13%	.	.	.	4%
CCc1ccc(C(=O)/C=C/Nc2ccc(S(=O)(=O)Nc3onc(C)c3C)cc2)cc1	16µM*	-25%	?	1%	8	-15%
O=C(Nc1ccc(N2CCOCC2)cc1)c1ccc2nc(-c3ccco3)c(-c3ccco3)nc2c1	-24%	-20%	-20%	-3%	-3	1%[57.1 µM]
Cc1cc(C)cc(NC(=S)N(CCN2CCCCC2)Cc2ccco2)c1	0%[10 µM]	12%[57.1 µM]	10µM*	-1%	-1	6%[57.1 µM]
Cc1ccnc(NS(=O)(=O)c2cc(-c3cc(C)no3)ccc2C)c1	.	18%[57.1 µM]	.	.	.	3%[57.1 µM]
Cc1ccc(N(Cc2cc(=O)[nH]c3ccccc23)C(=O)CCl)c(C)c1	-12%	79µM*	?	-5%	3	5%
O=C(Nc1ccc(Oc2ccc(NC(=O)c3ccco3)c(NC(=O)c3ccco3)c2)cc1)c1ccco1	-2%	7%	21%	-1%	0	4%
c1nc(N2CCN(Cc3ccc4c(c3)OCO4)CC2)c2[nH]cnc2n1	-6%	4%	-15%	0%	4	2%
C/C(Cl)=C\Cn1c(O)c(N=O)c2ccccc21	?	13%[57.1 µM]	32%	-3%	8	4%[57.1 µM]
Cn1nnnc1SC1CC(=O)N(c2ccccc2)C1=O (stereo not given)	?	18µM*	7.9µM*	1%	0	12%[57.1 µM]
COc1ccccc1C(=O)NC(=O)COC(=O)c1oc2ccccc2c1C	.	24%	.	.	.	5%
COc1ccc(C(=O)NC(C)Cc2cnccn2)cc1OC1CCN(C(C)C)CC1 (stereo not given)	8%	1%	-1%	-5%	.	-4%
c1ccc(CCNc2ncnc3sccc23)nc1	16µM*	-2%[57.1 µM]	?	1%	1	8%
CCOc1ccc(Cl)cc1/C=N/NC(N)=O	4%	7%	-22%	-1%	-39*	3%
COC(=O)c1ccc(NC(=S)NC2CC2)cc1	27%	-26%	?	-2%	1	2%
CCCCNC(=O)CS(=O)Cc1nc(-c2cccc(C)c2)oc1C (stereo not given)	1%	1%[57.1 µM]	-37%	0%	2	6%[57.1 µM]
CC(C)(C)CC(C)(C)c1ccc(OCOCCOCCO)c(Cc2cc(C(C)(C)CC(C)(C)C)cc(Cc3cc(C(C)(C)CC(C)(C)C)ccc3OCOCCOCCO)c2OCOCCOCCO)c1	3%[17 µM]	.	24%[16.9 µM]	.	2	.
Cc1ccc(C)c(S(=O)(=O)/N=C2\C=C(NS(=O)(=O)c3ccccc3)C(=O)c3ccccc32)c1	7%	-13%	-21%	-3%	-50*	-10%
O=C(O)C1CC(=O)N(Cc2cccs2)C1 (stereo not given)	-3%	14%	-1%[10 µM]	4%	0	10%[57.1 µM]
S=c1[nH]nc(-c2ccc(Cl)cc2)n1-c1ccc2c(c1)OCCO2	7.1µM*	-17%[57.1 µM]	3.2µM*	-3%	-1	-3%[57.1 µM]
Cc1c2cc(O)c(=O)cc-2oc2cc(O)c(O)cc12	?	-9%	?	0%	-54*!	4%
SMILES	Gal4-VP16 FLuc	TrxR1 inh	RORgamma inh	GALK inhibitor	Coupling enz	TrxR1 substrate
Cc1ccc(/C=N/N=C2/NC(=O)C(CC(=O)Nc3ccc(Cl)cc3)S2)o1 (stereo not given)	?	12%	11µM*	1%	1	2%
O=C(Nc1ccccc1)c1cn(-c2ccccc2)nc1-c1ccccc1	.	7%	.	.	.	-4%
COc1ccc(/C=C/C(=O)NC(=S)N2CCSCC2)cc1	13µM*	-2%[57.1 µM]	3.5µM*	3%	-1	-5%[57.1 µM]
CCN(C(=O)CSc1cc(-c2ccccc2)c2ccc(OC)cc2n1)C1CCS(=O)(=O)C1 (stereo not given)	-24%	4%	29%	1%	1	6%
COc1ccc2cc3[n+](cc2c1OC)CCc1cc2c(cc1-3)OCO2	?	?	?	.	-36*!	?
CC(C)c1ccc(CN(Cc2ccco2)c2cnc(S(C)(=O)=O)nc2C(=O)Nc2ccc(F)cc2)cc1	.	29%	.	.	.	7%
S=C(NCc1ccccc1)NNc1ccccc1	3.2µM*	11%[57.1 µM]	1.4µM*	1%	-4	11%[57.1 µM]
COc1ccc(-c2n[nH]c(=S)n2Cc2ccco2)cc1	?	?	16µM*	-1%	0	8%
CCCCP(=O)(CCCC)Cc1ccccc1	1%	?	-7%	-2%	3	-1%[11.4 µM]
C[C@@H]1C(=O)N(S(=O)(=O)c2ccc([N+](=O)[O-])cc2)[C@H]1c1ccc(F)cc1	-2%	?	0%	.	10	-7%
CCOC(=O)c1ccc(NC(=O)CSc2nc3c(c(=O)n2CC)SC(C)C3)cc1 (stereo not given)	-15%	11%[57.1 µM]	4%	1%	0	4%[57.1 µM]
CCOC(=O)N1CCN(C(=S)NC(=O)c2nn(C)cc2Br)CC1	?	-5%	18µM*	0%	-2	10%
O=C(/C=C/c1ccco1)Nc1ccc(N2CCCC2)cc1	?	32µM*	-7%	0%	1	-3%
Cc1ccc(Cl)cc1NC(=S)N/N=C/c1cccc2ccccc12	2.5µM*	20%[57.1 µM]	0.79µM*	-1%	0	1%[57.1 µM]
COc1ccc(NC(=O)NNC(=O)C(C)Oc2ccc(C(C)C)cc2)c(OC)c1 (stereo not given)	?	15%	20µM*	-3%	.	3%
CN(C)c1ccc(/C=C/c2ccnc3ccccc23)cc1C=O	.	?	.	.	.	4%
Cc1ccc(-n2[nH]c(C)c(/C=N/NC(=O)c3ccc(O)cc3O)c2=O)cc1	7.1µM*	10%	2.5µM*	1%	-10	-13%
COc1ccc(NC(=O)NCCCCc2ccccc2)cc1OC	-3%	14%	5%	2%	0	-3%

Assay outcomes (PubChem BioAssay)
